Results taken from the supplement of paper PMC6555819.

What was measured:
Test in all cases: PBM binding z-score (relative to random genomic background probes); higher = stronger binding; sequences stand for … in GC…GCGATTGACAGCGTAGAATGAAGG
[1] = system: FXR:RXRa (NR concentration 270 nM, RXRa partner concentration 90 nM)
Outline: (§1)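 Custom Agilent 4×180K protein-binding microarrays carried double-stranded probes, each with a 34-nt variable region. These regions held direct-repeat seeds, single-nucleotide variants, half-site ablations and random human genomic background sequences. Ligand-free nuclear receptor dimers were incubated on the arrays for 1 h, antibodies against each partner (one per run) detected binding, and scanned fluorescence was regression-normalized. Binding z-scores take the random background probes as reference.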

[2] = system: LXRa:RXRa (NR concentration 270 nM, RXRa partner concentration 90 nM)
Outline: as §1

[3] = system: LXRa homodimer (NR concentration 270 nM)
Outline: as §1

[4] = system: LXRb:RXRa (NR concentration 270 nM, RXRa partner concentration 90 nM)
Outline: as §1

[5] = system: LXRb homodimer (NR concentration 270 nM)
Outline: as §1

[6] = system: PPARa:RXRa (NR concentration 270 nM, RXRa partner concentration 90 nM)
Outline: as §1

[7] = system: PPARg:RXRa (NR concentration 180 nM, RXRa partner concentration 90 nM)
Outline: as §1

[8] = system: PPARg:RXRa 270nM:90nM, anti-RXR (NR concentration 270 nM, RXRa partner concentration 90 nM)
Outline: as §1

[9] = system: PPARg:RXRa 30nM:10nM, anti-RXR (NR concentration 30 nM, RXRa partner concentration 10 nM)
Outline: as §1

[10] = system: PPARg:RXRa 90nM:30nM, anti-RXR (NR concentration 90 nM, RXRa partner concentration 30 nM)
Outline: as §1

| Sequence | PBM binding z-score [1] | PBM binding z-score [2] | PBM binding z-score [3] | PBM binding z-score [4] | PBM binding z-score [5] | PBM binding z-score [6] | PBM binding z-score [7] | PBM binding z-score [8] | PBM binding z-score [9] | PBM binding z-score [10] |
| --- | --- | --- | --- | --- | --- | --- | --- | --- | --- | --- |
| ATATGTAGGTTATCGGCTCATTCAGTTTGCGCAT | 0.488 | 0.867 | 0.283 | 0.755 | 1.03 | 2.6 | 4.14 | 3.87 | 1.47 | 3.4 |
| AGAATGAGTTTATACGTAGATCAGGGAAGAAAGT | -0.0777 | -0.0651 | -0.37 | -0.296 | -0.286 | -0.283 | 0.634 | -0.311 | 0.114 | -0.213 |
| CAAACTAGGTCACCGGAAGGTCAAGGTCCGCATG | 5.96 | 5.56 | 3.66 | 4.58 | 0.998 | 5.83 | 9.82 | 7.78 | 5.66 | 8.09 |
| CCTACTGGGCCAAGGGCATTGATCAGTCAAAGCA | -0.551 | -0.572 | -0.484 | -0.601 | -1.35 | 1.1 | 2.48 | 3.44 | 1 | 2.55 |
| TCGAGTAGGTTAGTCGCGGCATTCAGCCAACATA | -0.279 | -0.139 | -0.606 | -0.576 | -1.32 | 0.228 | -0.37 | 0.565 | 1.03 | 0.9 |
| GCGACTGGGGCTAAGCAGGTTACCATAAGGTTGG | -0.407 | -0.415 | -0.836 | -0.00625 | -0.83 | 0.342 | 0.147 | -0.288 | -0.707 | -0.68 |
| GCTAGTTGCTCAGTAAAAGGTCACACACCGGTCG | 3.27 | 4.03 | 4.51 | 4.02 | 0.393 | 4.42 | 2.23 | 3.52 | 1.06 | 2.88 |
| ACTTACGGGTCAACGAGGTTATGGCACGCGTATA | 7.06 | 5.06 | 0.89 | 4.51 | 0.72 | 5.54 | 5.52 | 5.67 | 2.05 | 3.95 |
| ATCACTAGGTAAGACTCAGTTCAGTGAAGAACGC | 0.15 | 0.00987 | 0.227 | -0.0165 | 0.239 | 0.147 | 0.394 | 0.383 | 0.287 | 0.0779 |
| TCTGTTAGGTCAGTTGGTCAGCTAACGAGCTGCC | 2.18 | 1.74 | 0.264 | 1.37 | 2.71 | 1.99 | 0.27 | 2.47 | 3.02 | 2.76 |
| GTACCAAGGTGAATAGGTCGTTGAGGAGTAGGCG | 0.778 | 0.909 | 0.0544 | 0.533 | -0.56 | 2.32 | 1.22 | 1.67 | 0.113 | 1.14 |
| CCTGCTAGGTCATGGTAAGCTAATCTACAGTATG | 3.82 | 2.46 | 0.0967 | 1.86 | -0.0761 | 3.64 | 2.48 | 2.64 | 0.993 | 1.66 |
| CCTGCTAGGTCAATGGTCTGCTAAAGCAGCTCGC | 2.61 | 2.26 | -0.00615 | 1.78 | -0.252 | 2.75 | 2.2 | 2.86 | -0.129 | 1.83 |
| CCTTACGGATCAAGGTTATAGCACGGGTGGTACG | 0.336 | 0.57 | 0.38 | 0.5 | 0.21 | 0.917 | 0.684 | 0.188 | -0.114 | 0.0556 |
| TCATATAGGTAAACAGGTGAAAGACCGTAAGTTA | 0.974 | 0.774 | 0.26 | 0.571 | -0.084 | 2.47 | 3.45 | 3.63 | 4.12 | 4.03 |
| TTACCAAGTTGAAAGGTCGTTGATGCACGCCTTG | 2.79 | 2.74 | 0.48 | 2.17 | -0.00674 | 3.78 | 4.15 | 5.58 | 3.84 | 5.07 |
| ACTAGCAGGCCAAGTTCGGGTCACTCAAACAAAG | 1.11 | 1.28 | 0.378 | 1.79 | -0.339 | 2.45 | 0.431 | 0.794 | -0.79 | 0.197 |
| GCTTACGGGTCGAAGGTTATAGCATGAATAGAAT | 2.01 | 2 | -0.187 | 2.51 | -0.371 | 4.36 | 6.66 | 6.7 | 4.94 | 6.88 |
| TCCGCTAGGTCAGTTGGTCAGCTAACGAGCTGCC | 1.2 | 0.833 | -0.36 | 0.472 | -0.0467 | 1.57 | 0.233 | 1.55 | 1.2 | 1.49 |
| CCTTACGGGTCACTCCAGCTTATAGCATCGGAGT | 4.62 | 3.14 | -0.000472 | 2.66 | 0.0792 | 4.46 | 2.98 | 3.49 | 0.864 | 2.44 |
| ACTAGCAGACCAAGTTTGGGTCACTCAAACAAAG | -0.0358 | -0.0494 | -0.696 | 0.808 | -0.744 | 1.32 | -0.0128 | 0.182 | -0.186 | 0.531 |
| CCTAATGGGCCAAAGGTCATTGATTCCAATGCTC | 5.18 | 5.16 | 3.94 | 4.84 | 1.08 | 6.03 | 11.8 | 9.96 | 11.9 | 12.1 |
| CCTCGTAGGACAACAGGAGGTCAGAGCTGCCAGA | 0.951 | 2.16 | 1.91 | 1.57 | -0.267 | 1.99 | 0.534 | 0.644 | -0.534 | 0.258 |
| ATCGAAAGGTCGATGGTGAGTATACCCACCCGAA | 3.01 | 2.38 | -0.15 | 1.83 | 0.391 | 3.29 | 1.48 | 1.85 | 0.714 | 1.02 |
| AGAATCAGGTTACCAAAGATCAGGGAAACGCTTG | 0.0425 | 4.27 | -0.14 | 1.12 | 0.162 | 1.69 | 1.24 | 1.19 | 0.411 | 0.466 |
